This is one part of a sample in which hits are shown more often than they occur.
Lassa entry inh – Lassa virus entry inhibition; Lassa virus pseudotype entry inhibition, cell reporter; Potency, µM (series often up to 37.9 µM), actives largely listed as inhibitors; 300,000 tested, 1.2% active; AID 540256; calls by dose curve; tested in HEK293 cells; also: nearly all actives have a fitted effect of over 50% in size
MARV entry inh – blocks Marburg virus binding to or entry into cells. Marburg virus pseudotyped entry inhibition, cell reporter. Potency, µM (doses to about 37.8 µM), actives largely listed as inhibitors. 300,000 tested, 1.8% active. AID 540276; calls by dose curve; tested in HEK293 cells
AMA1 RON2 block – disrupts binding of P. falciparum AMA1 to RON2; AlphaScreen AMA1-biotinylated RON2 peptide binding; Potency, µM (series often up to 58.2 µM), usual class: inhibitors; 360,000 tested, 0.2% active; AID 720542; active = well fitted inhibition curve with a large enough effect; inconclusive = small, poorly fitted or top-dose-only effect; inactive = no such curve, though single readings can be large or run the other way; also: nearly all actives have a fitted effect of over 45% in size
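AMA1 (3D7) with his tag at 25 nM final met compounds first, then biotinylated RON2 peptide at 25 nM; detection used donor plus acceptor beads, 10 µg/mL apiece, read by AlphaScreen after 30 min at room temperature.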
Shiga toxin inh – inhibitors of Shiga toxin in Vero cells | inhibition, % at 38.7 µM | Vero cells, Shiga toxin protein synthesis inhibition reporter | 290,000 tested, 9.2% active; in the data active = inhibition mostly above about 28%, no sharp cut-off; inactive = mostly below about 43%
CHX counter – counter-screen for Shiga toxin inhibitors: cycloheximide protein synthesis inhibition; cell reporter, cycloheximide protein synthesis inhibition counterscreen; max response, %; 300,000 tested, 12% active; in the data active = max response mostly above about 13%, no sharp cut-off; inactive = mostly below about 14%; also: read at 38.3 µM for the half of the compounds with a filed dose
Each line names hits and unclear results; the compound was inactive in the other large screens.

Cc1ccc(C(=O)Nc2cccc3cccnc23)cc1C	Lassa entry inh inconclusive, CHX counter 29 (no result: Shiga toxin inh)
O=C(CSc1nnc(Cc2ccccc2)n1C1CCCCC1)N1CCOCC1	CHX counter 16
O=C(N/N=C/C=C/c1ccccc1[N+](=O)[O-])c1ccncc1	none
O=C(NCCc1ccc(Cl)cc1)c1ccc2c(c1)N(Cc1ccccc1)C(=O)CS2	none (no result: MARV entry inh, AMA1 RON2 block, Shiga toxin inh, CHX counter)
CN(C)c1ccc(CNc2ccc3c(c2)ncn3C)cc1	MARV entry inh inconclusive, AMA1 RON2 block 27µM, CHX counter 20
COc1cccc(NC(=O)c2cc3c(-c4ccc(Cl)cc4)nn(C)c3s2)c1	Lassa entry inh inconclusive (no result: AMA1 RON2 block, Shiga toxin inh, CHX counter)
O=C(CSc1nc2ncc(Cl)cc2[nH]1)c1ccc2c(c1)OCO2	Lassa entry inh inconclusive
O=C(Nc1ccc2c(c1)OCCO2)c1c(F)c(F)c(F)c(F)c1F	CHX counter 17
COc1ccc(C2SCC(=O)N2CC23CC4CC(CC(C4)C2)C3)cc1 (stereo not given)	Lassa entry inh inconclusive, MARV entry inh inconclusive
N#Cc1c(N2CCCC2)nc(N)c2c(N)nc(N3CCCC3)cc12	Lassa entry inh inconclusive, MARV entry inh inconclusive, Shiga toxin inh 47, CHX counter 31
COc1ccc2c(c1)sc1nc(-c3ccccc3)cn12	Lassa entry inh 0.5µM, MARV entry inh 0.71µM
CCOC(=O)Cn1c(S(=O)(=O)Cc2ccc(Cl)cc2)nc(-c2ccccc2)c1-c1ccccc1	Lassa entry inh inconclusive, MARV entry inh inconclusive
O=C1/C(=C\Nc2ccc(OC(F)(F)F)cc2)CCN1c1ncccn1	MARV entry inh inconclusive
CN(CC(=O)Nc1cccc(F)c1)C(=O)c1cc([N+](=O)[O-])ccc1N1CCCCC1	MARV entry inh inconclusive (no result: Shiga toxin inh, CHX counter)
Nc1nc(Nc2ccc(Cl)cc2)nc(NCc2ccco2)c1[N+](=O)[O-]	MARV entry inh inconclusive, Shiga toxin inh 84, CHX counter 48
O=C(Nc1ccc(Cl)c(S(=O)(=O)N2CCOCC2)c1)c1ccc2c(c1)OCCO2	Lassa entry inh inconclusive, MARV entry inh inconclusive, Shiga toxin inh 47, CHX counter 24
CC(C)C12CN3CCN(CC(C3)/C1=N\NC(=O)Nc1ccccc1)C2	none
Cc1ccc(SCC(=O)Nc2cccc(C)c2)cc1	CHX counter 19 (no result: Lassa entry inh, MARV entry inh)
CNc1nc(Nc2ccc(Br)cc2)nc(N)c1[N+](=O)[O-]	MARV entry inh inconclusive, AMA1 RON2 block inconclusive, Shiga toxin inh 51, CHX counter 24
OC(c1ccccc1)(c1ccc(Cl)cc1)C1CN2CCC1CC2 (stereo not given)	Lassa entry inh 13µM, MARV entry inh inconclusive
C/C(=N\NC(=O)c1cc(-c2ccc(C)s2)nc2ccccc12)c1cccnc1	CHX counter 22
N#Cc1nc(-c2ccco2)oc1NCc1ccco1	Lassa entry inh inconclusive, AMA1 RON2 block inconclusive
O=C(Nc1ccc(N2CCOCC2)c(Cl)c1)c1cccnc1	Lassa entry inh inconclusive, MARV entry inh inconclusive, Shiga toxin inh 53, CHX counter 26
Cc1oc(-c2cc(F)ccc2F)nc1CN1CCN(c2ncnc3ccccc23)CC1	CHX counter 24.6 (no result: Lassa entry inh, MARV entry inh)
CCOc1ccc(/C=C2\SC(=O)N(CCNC(=O)C3COc4ccccc4O3)C2=O)cc1OC (stereo not given)	Lassa entry inh inconclusive, MARV entry inh inconclusive, CHX counter 19
O=C(Nc1cc(Cl)ccc1Cl)c1ccc(OC(=O)c2ccco2)cc1	Lassa entry inh inconclusive
CCOC(=O)c1ccc(NC(=O)c2nc(S(=O)(=O)Cc3ccccc3)ncc2Cl)cc1	Lassa entry inh inconclusive, MARV entry inh 11µM
O=C(NC(=S)NC1CCS(=O)(=O)C1)c1ccccc1 (stereo not given)	none (no result: Lassa entry inh, MARV entry inh)
COCCn1c(C)cc(C(=O)CSc2nc3ccccc3c(=O)n2Cc2ccco2)c1C	Lassa entry inh inconclusive, MARV entry inh inconclusive, Shiga toxin inh 96, CHX counter 23
CCN(CC)S(=O)(=O)c1ccc(/C=C/C(=O)Nc2ccc(F)cc2F)cc1	Shiga toxin inh 64, CHX counter 32 (no result: Lassa entry inh)
CC12CN3CCN(CC(C3)/C1=N/NC(=O)Nc1ccccc1)C2	MARV entry inh inconclusive, CHX counter 24.9
CCN(C(=O)c1cc2cc(OC)ccc2oc1=O)c1cccc(C)c1	none
N#Cc1ccc(NC(=O)c2cccs2)nc1	MARV entry inh inconclusive, Shiga toxin inh 74, CHX counter 24
C=CCc1ccccc1OCC(=O)NNC(=S)NCc1ccccc1	MARV entry inh inconclusive
O=C(COC(=O)Cn1cnc2ccccc21)Nc1ccc2c(c1)C(=O)c1ccccc1C2=O	MARV entry inh inconclusive, Shiga toxin inh 18, CHX counter 67
CCCC(=O)Nc1ccc(C(=O)Nc2cccc(OC)c2)cc1	Shiga toxin inh 68, CHX counter 47
CCn1ncc(/C=C/C(=O)c2ccccc2)c1C	Shiga toxin inh active, CHX counter 45
NNc1ccc2c(C(F)(F)F)cc(C(F)(F)F)nc2n1	none
CCCC(=O)Nc1ccc(NC(=O)c2ccccn2)cn1	Lassa entry inh inconclusive, CHX counter 23
O/N=C/c1cn(-c2ccccc2)nc1-c1ccc2c(c1)OCCO2	none
Cc1cccc(NC(=O)CSc2nnc(C)c(C)n2)c1	none (no result: Lassa entry inh)
O=C(NN=C1CCCC1)c1n[nH]c2c1CCC2	CHX counter 24
CC(C)(C)c1cc(CCC(=O)Nc2ccncc2)cc(C(C)(C)C)c1O	none (no result: Lassa entry inh, MARV entry inh, Shiga toxin inh, CHX counter)
Cc1ccsc1/C=N/N1CCN(Cc2ccccc2)CC1	Lassa entry inh inconclusive, MARV entry inh inconclusive, AMA1 RON2 block inconclusive, Shiga toxin inh 38, CHX counter 24
Cc1noc(C)c1COC(=O)CCCc1nc2ccccc2s1	none
O=C1CSC(=S)N1/N=C/c1ccc2c(c1)OCCO2	MARV entry inh inconclusive, Shiga toxin inh 57, CHX counter 35
COCCN1C(=O)NC(c2ccco2)C(C(=O)OC)=C1C (stereo not given)	none (no result: Lassa entry inh, AMA1 RON2 block, Shiga toxin inh, CHX counter)
O=C(CSc1n[nH]c(-c2ccccc2Cl)n1)N1CCN(c2ccc(F)cc2)CC1	none (no result: MARV entry inh, AMA1 RON2 block, Shiga toxin inh, CHX counter)
CCOC(=O)c1sc(NC(=S)NC(=O)c2cccc(OC)c2)nc1C	none
COc1cc(/C=C/c2nc3ccccc3s2)cc(OC)c1O	Lassa entry inh inconclusive, Shiga toxin inh 77.7, CHX counter 40.6
O=C(Nc1cccc(-c2nc3cc(Cl)ccc3o2)c1)C1CCCO1 (stereo not given)	CHX counter 14
COc1ccc(N/C=C\C(=O)c2ccc3c(c2)OCO3)cc1	Lassa entry inh inconclusive, MARV entry inh inconclusive, Shiga toxin inh 87.7, CHX counter 63.2
COCCCOc1ccnc(CS(=O)c2nc3ccccc3[nH]2)c1C (stereo not given)	Shiga toxin inh 48, CHX counter 44 (no result: Lassa entry inh, MARV entry inh)
Cc1ccccc1NC(=O)OCc1ccccc1	Shiga toxin inh 59, CHX counter 28
COc1cccc(C(=O)Nc2ccc(NC(C)=O)cn2)c1	Shiga toxin inh 65, CHX counter 31
CCCCN1Cc2cc(C(=O)c3cc(F)ccc3O)cnc2NC1=O	none
Oc1ccc(Cl)cc1CNCc1ccc(C(F)(F)F)cc1	none (no result: Lassa entry inh, MARV entry inh, Shiga toxin inh, CHX counter)
COc1ccccc1C(=O)O/N=C(\N)c1ccc(Cl)cc1	Shiga toxin inh 90, CHX counter 52

Screens: PubChem BioAssay, National Center for Advancing Translational Sciences (NCATS)
